The full ranking holds about 33,000 sequences; the median of “E-score (-0.5 to 0.5)” is about -0.021, and the highest 2% start at about 0.32. This excerpt belongs to a sample that is enriched for the highest values.
What follows are sequences tested against T1, Zap1 (UniProt P47043) (assay: PBM E-score (8-mer binding enrichment) (E-score (-0.5 to 0.5)); higher = stronger / more preferred TF binding). Conditions: protein concentration: 200 nM; construct: GST-full length.
T1 sequence: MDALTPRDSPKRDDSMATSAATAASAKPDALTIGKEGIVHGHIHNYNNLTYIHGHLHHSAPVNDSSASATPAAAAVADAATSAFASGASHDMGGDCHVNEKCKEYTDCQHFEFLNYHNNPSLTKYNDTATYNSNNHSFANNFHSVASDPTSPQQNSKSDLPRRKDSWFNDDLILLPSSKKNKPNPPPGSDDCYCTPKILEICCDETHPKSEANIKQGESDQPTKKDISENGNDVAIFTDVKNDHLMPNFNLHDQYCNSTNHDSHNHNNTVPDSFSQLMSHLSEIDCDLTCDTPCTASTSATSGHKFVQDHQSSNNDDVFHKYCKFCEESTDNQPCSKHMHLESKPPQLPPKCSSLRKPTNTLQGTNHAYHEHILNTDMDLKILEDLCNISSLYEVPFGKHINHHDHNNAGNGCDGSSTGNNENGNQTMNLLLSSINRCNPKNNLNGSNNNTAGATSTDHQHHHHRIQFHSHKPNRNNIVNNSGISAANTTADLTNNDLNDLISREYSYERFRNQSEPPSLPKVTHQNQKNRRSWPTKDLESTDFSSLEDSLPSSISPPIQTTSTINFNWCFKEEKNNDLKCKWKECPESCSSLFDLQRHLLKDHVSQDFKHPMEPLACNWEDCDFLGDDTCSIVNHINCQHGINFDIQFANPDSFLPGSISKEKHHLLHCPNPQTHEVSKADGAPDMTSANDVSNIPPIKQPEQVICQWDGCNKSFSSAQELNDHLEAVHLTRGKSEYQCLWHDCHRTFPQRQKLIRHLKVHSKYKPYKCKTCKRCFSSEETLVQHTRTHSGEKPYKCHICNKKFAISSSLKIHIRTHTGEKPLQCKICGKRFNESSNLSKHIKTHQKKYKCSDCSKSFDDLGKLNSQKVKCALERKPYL
Method in brief: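 Using PURExpress in vitro transcription/translation, GST-tagged yeast transcription factors were made in full-length or DNA-binding-domain form. These were applied at about 100-200 nM to double-stranded universal all-10-mer Agilent arrays, and bound protein was detected with fluorescent anti-GST. Scans were normalised with masliner before the Universal PBM Analysis Suite assigned E-scores to ungapped eight-base words pooled with their reverse complements.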

Row | Sequence | PBM E-score
1 | GGGTTACC | 0.463
2 | AGGGACTA | -0.104
3 | ATTATACG | 0.0915
4 | AGGGGTGA | 0.219
5 | CCCTTAAG | 0.335
6 | CATGACCG | 0.177
7 | GGTGACCA | 0.283
8 | AATACCCT | 0.379
9 | GCATAGGA | -0.135
10 | AAAGGTTG | 0.336
11 | GAATGGCC | 0.188
12 | ACCCTTGA | 0.383
13 | GTAACAAC | 0.234
14 | CCCTGCGG | 0.292
15 | AACTGCGC | -0.0727
16 | GACTTGCA | -0.0829
17 | GCCGCACC | 0.0244
18 | CAGTGACG | -0.0109
19 | CAGGGTCC | 0.14
20 | AACCGGTG | -0.0964
21 | CTGTTACC | 0.248
22 | AACCTACA | 0.264
23 | AGTATCCG | -0.013
24 | TGTGAGAA | -0.0687
25 | AAAACCCA | 0.258

Row | Sequence | PBM E-score
26 | CCTGACCG | 0.0354
27 | CCTTGTTA | 0.12
28 | ACCCTAGC | 0.247
29 | GTGAGTGA | -0.147
30 | ACAACCAA | 0.267
31 | ACCTTGAT | 0.325
32 | CCTTCATA | 0.102
33 | ACAAAAAT | 0.234
34 | CCGAAGCA | -0.176
35 | ACTGCTTC | -0.175
36 | CTACCCCC | -0.295
37 | AACCCTTC | 0.424
38 | AGGTTGGG | 0.232
39 | GAATAACA | 0.181
40 | AAACAGTG | 0.0759
41 | GCCACCTA | -0.103
42 | GCGGTAAC | 0.32
43 | ATAGGTAA | 0.323
44 | AGGCTAAC | -0.0255
45 | AGACTGAC | -0.202
46 | AACGCATT | 0.0284
47 | CATAGATG | -0.173
48 | GAGAACTC | -0.146
49 | CCAACTAC | 0.0442
50 | GCCCTTGA | 0.00462

Row | Sequence | PBM E-score
51 | GCCAGGGC | -0.128
52 | AGAAGTAC | -0.115
53 | TAGGACGA | -0.113
54 | CAGTGCAA | -0.0222
55 | ATTAACAC | 0.172
56 | AAGTACCC | 0.34
57 | GTTAACTA | 0.263
58 | GCCCTTCA | 0.0388
59 | AACCATTG | 0.271
60 | CCACAAGC | 0.0428
61 | AGAGAATC | -0.152
62 | CAGCTAAA | 0.0244
63 | AGATAACT | -0.118
64 | ACAACCTC | 0.31
65 | ATGGTGAA | -0.0722
66 | GGGGGGTA | -0.0438
67 | ACCTTTAT | 0.352
68 | CACGGCTG | -0.212
69 | AGTAACTG | -0.154
70 | CTCACGAG | 0.0376
71 | TAAGGTGA | 0.155
72 | TCACAGCA | 0.124
73 | ATCTAGGC | -0.197
74 | AAGAGCAG | -0.247
75 | AACCCGGA | 0.332

Row | Sequence | PBM E-score
76 | AAGTTGCT | -0.0577
77 | GAGAGCAA | -0.227
78 | CGCGGTGA | 0.144
79 | ATCAACAT | 0.00735
80 | CCGGCCTC | -0.0295
81 | TCTCTTCA | -0.139
82 | ACCCTTGC | 0.381
83 | ACCATTTG | 0.221
84 | GATAACCA | 0.426
85 | ACCCTCCG | 0.228
86 | CAGGGTTC | 0.214
87 | AGAGATTA | -0.0587
88 | ATCGAATG | -0.106
89 | AGGGGGTG | -0.204
90 | ATAACCGA | 0.349
91 | CTAGTTAA | 0.144
92 | CGTTGGTC | -0.0765
93 | ACCATAAC | 0.399
94 | ACCATTTC | 0.126
95 | GGCATAGA | -0.0663
96 | ATGACCGA | 0.0244
97 | GAGTTACC | 0.3
98 | ACCTAGGA | 0.159
99 | CTTGAGCC | -0.111
100 | TGAGTGCA | -0.113

Row | Sequence | PBM E-score
101 | ATCAGTAC | -0.0201
102 | GGAGCGAC | -0.122
103 | AACGGTTG | 0.123
104 | GCAGGGGA | -0.177
105 | GCTGGGGA | -0.0703
106 | ATAAAGCA | -0.0384
107 | GGAGTTTA | -0.0721
108 | CAAGGTTC | 0.0224
109 | GCCCTATA | -0.144
110 | CACCACAA | 0.147
111 | TCCACGAA | 0.111
112 | ATTATACC | 0.338
113 | CGTCACGA | -0.0348
114 | CCGGGTTA | 0.388
115 | GATATATA | 0.2
116 | ACCTACCA | 0.126
117 | CCCCCGGG | 0.167
118 | CCAACAGG | 0.0645
119 | ACCCTGGG | 0.376
120 | CGATAACC | 0.46
121 | GGAATCCA | -0.115
122 | ACTCTTGC | 0.0703
123 | AGGGTGGG | 0.334
124 | CTCGTAAC | 0.327
125 | AAACGGAA | 0.127

Row | Sequence | PBM E-score
126 | ACCTCTAT | 0.293
127 | CTGGTAAG | 0.055
128 | ATGTAACA | 0.153
129 | ATGGGGTC | 0.284
130 | ACCCAGGG | 0.0854
131 | AATGGTTA | 0.413
132 | CCCTACAA | 0.33
133 | AATAACCT | 0.454
134 | ACTCTGCA | 0.0815
135 | CTCCTGTA | -0.0674
136 | CAAGGTAG | 0.303
137 | TGACCTCA | 0.333
138 | TCGACTCA | -0.0722
139 | CGTACTCA | -0.0651
140 | ATCTCGTA | -0.0363
141 | AAACCCGA | 0.264
142 | CAGGTGTC | -0.0194
143 | ATTACCTC | 0.32
144 | AGCTGAGC | -0.185
145 | GCGACACC | 0.0184
146 | ATACCTTA | 0.184
147 | GGTTAAAC | 0.356
148 | GAAAGCGC | -0.115
149 | CAGGTAAA | 0.133
150 | ATTGGTTG | 0.186

Row | Sequence | PBM E-score
151 | ATAACCAC | 0.46
152 | GAACCCGA | 0.0725
153 | CGACCTAC | -0.114
154 | CCTGCAAG | -0.043
155 | CTATAACA | -0.0126
156 | ACAACCAT | 0.322
157 | CTCGTAAG | 0.215
158 | GACAACCA | 0.252
159 | GGGAAAAC | -0.241
160 | CTACTCGC | -0.18
161 | GCCCTGCA | -0.195
162 | AGGGAGAG | -0.0798
163 | CGGTGACA | 0.193
164 | GGGGTAAC | 0.37
165 | CTAGGGAA | -0.037
166 | AATAACAG | 0.118
167 | CTGGTAAC | 0.255
168 | AAAGGGCT | 0.00434
169 | GACAACCC | 0.35
170 | GAAACCAC | 0.116
171 | GAGGTAGC | 0.0662
172 | CCATTGAA | 0.174
173 | ACAGGTTC | -0.12
174 | CCGTCCTC | -0.191
175 | GGGTTACA | 0.468

Row | Sequence | PBM E-score
176 | GGTTAACC | 0.427
177 | CAGTAACG | 0.0273
178 | AACCTACG | 0.123
179 | ACCTGCCG | -0.0789
180 | AGTAACTC | -0.0584
181 | AAACCACA | 0.184
182 | GGGTAACC | 0.46
183 | GGGTCCAC | -0.0924
184 | ATCCCTAA | 0.006
185 | CGCTGCGC | -0.373
186 | AAGGTCAC | 0.417
187 | GAACCTCA | 0.189
188 | CGGGTAAG | -0.078
189 | CAGGAGGG | 0.143
190 | ACAACCCT | 0.443
191 | GTAGGGCA | -0.143
192 | CCATGACG | 0.0693
193 | TACGACGA | -0.0483
194 | CCGCCCGG | 0.0274
195 | AATAACGG | 0.169
196 | AGAACCAG | 0.0863
197 | ACGTAACT | 0.0456
198 | CAAGGTCG | 0.263
199 | CCACAAGA | 0.0787
200 | AAGGTACT | 0.33

Row | Sequence | PBM E-score
201 | ATAGTTGG | -0.0799
202 | CACCATAA | 0.0248
203 | GTGACCCA | 0.389
204 | AAATAACG | 0.042
205 | AGGACCCT | 0.226
206 | ACGTCACC | 0.0378
207 | ATAGAAGC | -0.0622
208 | TGATTGAA | 0.154
209 | ACCGCGAA | 0.359
210 | AAAGGTAT | 0.293
211 | AACAACCA | 0.319
212 | CACCTTAA | 0.207
213 | TCCCCTAA | 0.0699
214 | CCAATAGA | -0.224
215 | ACGGTGAA | -0.0282
216 | CCCTTGAA | 0.102
217 | CGGACTTC | -0.17
218 | ACCAGGGG | -0.0398
219 | ACAAGAGA | -0.043
220 | GGTCATTA | 0.321
221 | CAAAAACC | 0.302
222 | CCACCTTA | 0.342
